# From PubChem BioAssay (NCI)
# Compounds without any hit were thinned out: in the full panel of roughly 83,000, 20% have a hit.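 Assay: single dose, 48 h. Readout: percent growth (0 = no net growth; negative = cell death). Active: <10.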 Unmarked numbers belong to inactive results. The source made the active and inactive calls.
# Assays:
# Test in all cases: NCI-60 one-dose screen, 48 h (100 = growth as untreated, 0 = no growth, -100 = all killed)
# Details in all cases: 10 µM unless noted
# [1] = test system: RPMI-8226 leukemia
# [2] = test system: OVCAR-8 ovarian
# [3] = test system: OVCAR-5 ovarian
# [4] = test system: OVCAR-4 ovarian
# [5] = test system: SK-OV-3 ovarian
# [6] = test system: IGROV1 ovarian
# [7] = test system: OVCAR-3 ovarian
# [8] = test system: HS 578T breast
# [9] = test system: NCI/ADR-RES ovarian
# [10] = test system: T-47D breast
Compound,growth [1],growth [2],growth [3],growth [4],growth [5],growth [6],growth [7],growth [8],growth [9],growth [10]
Cn1c2c(c(=O)[nH]c1=O)NC1=C(C(=O)c3ccccc31)C1(C=C(O)c3ccccc31)N2 (stereo not given),105%,107%,111%,71.3%,111%,95.5%,95.4%,110%,117%,108%
Cc1nc(Nc2cn[nH]c2C(=O)Nc2ccc(CN3CCN(C)CC3)cc2)c2ccsc2n1,79%,102%,136%,82.5%,64.4%,77.2%,91.3%,66.8%,110%,91.7%
CSc1nc2c(c(=O)[nH]1)N=C1c3ccccc3C(=O)C1C(c1ccccc1)N2 (stereo not given),36.2%,61.3%,82.5%,72.6%,64.3%,17.4%,-12% (active),48.2%,38.3%,43.9%
O=S1(=O)N(Cc2ccccc2)[C@@H](Cc2ccccc2)[C@H](O)[C@H](O)[C@H](Cc2ccccc2)N1Cc1ccccc1,-7.2% (active),7.06% (active),41.1%,15.4%,6.58% (active),10.3%,-22% (active),19.7%,-7.86% (active),7.87% (active)
COc1ccc(/C=C2\CCC/C(=C\c3ccc(OC)c(OC)c3)C2=O)cc1OC,-4.53% (active),2.04% (active),41%,-0.91% (active),29.7%,4.96% (active),13.8%,41.2%,11%,19.3%
CCC1=C[C@]2(C3CC(=O)N(c4ccccc4)C3=O)CC(C(C)(C)C)C[C@@H]2[C@@H]2C(=O)N(c3ccccc3)C(=O)[C@H]12 (stereo not given in full),59.7%,85.5%,88.7%,89.4%,88.6%,90.8%,86%,83%,91.3%,70.5%
COc1ccc(-n2c(C(O)c3ccccc3)nn(CN3CCOCC3)c2=S)cc1 (stereo not given),88.9%,107%,101%,96.1%,101%,96.6%,124%,93.3%,107%,90.4%
O=C1C(=O)c2c(ccc3ccccc23)-c2ccccc21,4.32% (active),2.95% (active),-22.4% (active),-95.3% (active),91.5%,-21.4% (active),-25.5% (active),-8.76% (active),-1.89% (active),-48.6% (active)
COc1ccc(/C=C/C(=O)c2c(C)nc3ccccc3c2/C=C/c2ccccc2)c(OC)c1,66.1%,76.1%,88.2%,66.5%,94.3%,47.5%,84.8%,82.3%,85.9%,55%
O=c1oc2ccc(I)cc2c(=O)n1-c1ccc(Cl)cc1F,-24.8% (active),8.33% (active),21.5%,15.8%,-1.52% (active),18.7%,8.51% (active),5.48% (active),8.36% (active),-12% (active)
CC(C)C[C@H](C(=O)N[C@@H](C)C(N)=O)N1CC=CCN(O)S1(=O)=O,106% [5 µM],96.4% [5 µM],99.3% [5 µM],106% [5 µM],108% [5 µM],120% [5 µM],110% [5 µM],110% [5 µM],105% [5 µM],103% [5 µM]
CN1CCN(Cc2ccc(C(=O)Nc3cncc(C#Cc4cnc(N)c5ccccc45)c3)cc2C(F)(F)F)CC1,-41.4% (active),-17.8% (active),-44% (active),-44.5% (active),35.2%,-47.4% (active),-74.1% (active),-35.4% (active),-25.4% (active),-10.5% (active)
Nc1ccn(C2O[C@H](CO)[C@@H](O)[C@H]2O)c(=O)n1 (stereo not given in full),49.8%,58.5%,104%,72.3%,90.2%,82.9%,88.7%,106%,70.1%,99.2%
O=C(CCc1nnc2sc(-c3ccc(Cl)cc3Cl)nn12)c1nc2ncccc2[nH]1,-2.08% (active),0.0907% (active),-49.3% (active),-37.7% (active),36.1%,-14.8% (active),-68.7% (active),0.818% (active),-3.89% (active),-26.3% (active)
CCN1C(=O)N(CC)C2C1NC(=S)N2/N=C/C=C/c1ccccc1OC (stereo not given),16.5%,14.8%,45.2%,53.5%,33.7%,31.2%,16.6%,40.3%,6.29% (active),65.9%
COc1ccc(CCN2C(=O)/C(=C/c3ccc(C4Oc5ccccc5C5CC(c6cccc(OC)c6)=NN54)cc3)SC2=S)cc1 (stereo not given),103%,102%,99.9%,98.9%,97.7%,104%,102%,101%,104%,100%
O=C(Nc1nc2c(s1)CCc1c-2c(Br)n(Cc2ccccc2)c1Br)c1ccccc1,63.2%,45.4%,79.9%,-3.77% (active),57.2%,18.8%,62.3%,47.9%,61.8%,46.4%
O=C1c2cc(I)ccc2Oc2cc([N+](=O)[O-])ccc2N1c1ccc(Cl)cc1F,87.4%,91%,90.5%,79.4%,96.1%,72.3%,100%,88.6%,89.7%,82.5%
CN1CCN(Cc2ccc(C(=O)Nc3cncc(C#Cc4cnc5cccnn45)c3)cc2C(F)(F)F)CC1,29%,78.7%,47.2%,41.8%,78.9%,31.5%,63.3%,54.8%,91.6%,81.2%
CCCC(=O)CC(C)=O.CCCC(=O)CC(C)=O.[Cu],102%,93.1%,117%,113%,77.3%,103%,116%,110%,101%,77.1%
O=C(CCc1nnc2sc(COc3ccccc3)nn12)c1nc2ncccc2[nH]1,140%,98.9%,98.4%,100%,94.7%,87.2%,108%,79%,106%,92.7%
Cn1c(=O)n(C)c2cc(CNCCNc3ccnc4cc(Cl)ccc34)ccc21,34.1%,66.6%,76.7%,81.5%,86.2%,98.8%,89.3%,77.6%,80.3%,82.4%
O=C(COc1cc(O)c2c(=O)cc(-c3ccccc3)oc2c1)Nc1ccccc1C(F)(F)F,54.8%,29%,62.9%,-50.1% (active),44.1%,40.3%,-2.06% (active),15.5%,51.2%,14.3%
COc1ccc(/C=C/C(=O)c2c(C)nc3ccccc3c2/C=C/c2ccccc2)cc1O,25.6%,30.9%,17.2%,61.9%,71.7%,34.7%,13.6%,37.5%,17.7%,39.6%
O=c1oc2ccc(F)cc2c(=O)n1-c1ccc(Br)cc1F,-22.3% (active),8.64% (active),21.8%,11.9%,-3.03% (active),17%,5.94% (active),-3.75% (active),6.34% (active),-12.3% (active)
NCCNc1nc2ccc(F)cc2c2c(=O)c3cc(F)ccc3sc12,7.67% (active),29.9%,81.2%,37.2%,77.6%,22.9%,38.1%,59.5%,61.7%,33.7%
O=C(Nc1ccc(-c2nc3ccc(NC(=O)c4ccc(Cl)cc4)cc3[nH]2)cc1)c1ccc(Cl)cc1,-22.6% (active),21.4%,39.3%,-2.34% (active),60.7%,45.1%,-64.9% (active),57.9%,40.2%,-1.92% (active)
